Laboratory results published in PubChem BioAssay.
The other results are listed elsewhere or left out. The source made the active and inactive calls.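 The calls were made as follows, unless noted: active = mean inhibition above about 50% (limit read from the data); inactive = the rest.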

Molecular target: Caspase-3 (Homo sapiens) (UniProt P42574)
Assay: caspase-3 protease inhibitors, confirmation, selectivity assay for SENP inhibitor project, biochemical, single concentration (AID 488918);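 also: plate controls were enzyme with DMSO for no effect and wells without caspase-3 for full effect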
Conditions: purified caspase-3, Z-DEVD-aminoluciferin luminescence, 60 min; at 12.5 µM; stronger effect = higher value

Chain of Caspase-3 (Homo sapiens) (P42574 28-227 limits assumed): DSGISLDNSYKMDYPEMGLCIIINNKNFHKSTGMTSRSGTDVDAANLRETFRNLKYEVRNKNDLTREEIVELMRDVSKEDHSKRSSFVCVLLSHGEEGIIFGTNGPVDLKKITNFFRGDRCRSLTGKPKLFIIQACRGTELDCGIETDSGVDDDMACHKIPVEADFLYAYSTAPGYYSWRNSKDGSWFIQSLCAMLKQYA

| SMILES | inhibition |
| --- | --- |
| O=[N+]([O-])c1ccccc1N/N=C1\CCc2ccccc21 | 0.7% (inactive) |
| CCCCSc1nnc(-c2ccc(C)cc2)o1 | 55% (active) |
| COc1ccc2nc(Nc3nc4cc5c(cc4s3)OCCO5)sc2c1 | 31.8% (inactive) |
| Cc1ccc(O)c(CNc2nc3ccccc3n2C)c1 | 8.9% (inactive) |
| Cc1[nH]n(-c2ccc([N+](=O)[O-])cc2)c(=O)c1C=NCCN1CCN(C(=O)c2ccccc2F)CC1 | 37.1% (inactive) |
| N=c1c2c3c(sc2nc2n1CCCCC2)CCCC3 | 11.1% (inactive) |
| O=C(ON=C1CCN(S(=O)(=O)c2ccccc2)CC1)c1ccc(Cl)cc1 | 17.7% (inactive) |
| Oc1ccc(Br)cc1C=Nc1ccc2[nH]ncc2c1 | -0.8% (inactive) |
| O=c1c(-c2ccccc2)coc2cc(O)ccc12 | 85.9% (active) |
| O=C1/C(=C/c2cccs2)CCC1C1CCCC1 (stereo not drawn) | 60.9% (active) |
| O=c1oc2cc(O)ccc2cc1-c1ccc(F)cc1 | 98.2% (active) |
| O=C(COc1ccc2oc3c(c2c1)CCCC3)Nc1ccccn1 | 24.7% (inactive) |
| COc1cccc(C(=O)c2cc3ccc(O)cc3oc2=O)c1 | 98.7% (active) |
| C1=C(CCNc2ncnc3c2cnn3-c2ccccc2)CCCC1 | 39.5% (inactive) |
| O=C(Nc1ncc([N+](=O)[O-])s1)C1COc2ccccc2O1 (stereo not drawn) | 98.4% (active) |
| Cc1ccc(NC(=O)c2sccc2C)cc1[N+](=O)[O-] | 81% (active) |
| O=C(OC1CCOC1=O)c1ccc(-c2nc3ccccc3s2)s1 (stereo not drawn) | 96.3% (active) |
| COC(=O)c1sc(NC(=O)c2ccc(OC)cc2OC)nc1C | 66.4% (active) |
| COc1ccc(C(=O)Nc2ccc(F)cc2F)cc1 | 87.1% (active) |
| CSC1=N/C(=C\C=C\c2cccs2)C(=O)S1 | 68.1% (active) |

| SMILES | inhibition |
| --- | --- |
| O=C(OCC(=O)N1CCN(c2ccccc2)CC1)c1ccc([N+](=O)[O-])s1 | 8.3% (inactive) |
| COc1ccc(/C=N/Nc2ccccc2C(=O)O)cc1 | 96% (active) |
| O=C(Nc1ccc(F)cc1)c1cc2c(s1)CCCC2 | 84% (active) |
| COc1ccc(-n2ncc3c(SCC(=O)NNC(C)=O)ncnc32)cc1 | 51.3% (active) |
| Cc1ccnc(NC(=O)c2ccoc2C)c1 | 95.6% (active) |
| O=C(Nc1cccnc1Cl)c1cc(-c2ccccc2O)on1 | 8% (inactive) |
| COc1cc(C#Cc2ccc3cc(CCCO)oc(=O)c3c2)cc(OC)c1 | 42.7% (inactive) |
| C/C(=N\Nc1nc2ccccc2[nH]1)c1cccs1 | 63.1% (active) |
| CCc1ccc(NC(=O)C(=O)NNC(=O)c2cccs2)cc1 | 89.9% (active) |
| FC(F)(F)c1ccnc(Oc2ccc(C3=NCCS3)cc2)c1 | 29.9% (inactive) |
| Cc1cccc(-c2noc(-c3ccc(F)cc3)n2)c1 | 80.6% (active) |
| O=c1c2c(nc3cc(-c4cccc(Cl)c4)[nH]n13)CCCC2 | 41.6% (inactive) |
| COc1ccc(C(=O)Nc2ccc3c(c2)OCO3)cc1OC | 91.3% (active) |
| Cc1cc(C(=O)N/N=C/c2ccc(N3CCOCC3)cc2)c(C)o1 | 95.4% (active) |
| O=C(Nc1ccc(Cl)cc1)c1ccsn1 | 60.3% (active) |
| O=C1/C(=C/c2cccs2)CCc2ccccc21 | 95.8% (active) |
| O=C(Nc1ccccc1C(=O)Nc1ccncc1)c1ccc([N+](=O)[O-])cc1 | 65.1% (active) |
| Oc1cccc2ccc(/C=C/c3ccc(Br)s3)nc12 | 59.9% (active) |
| Nc1ccc(-c2nnc(-c3ccc(-c4ccccc4)cc3)o2)cc1 | 6.5% (inactive) |

Test system: not listed separately
Assay: luciferase luminescence interference by compounds, confirmation, artefact control for SENP inhibitor project, biochemical, single concentration, SENP8 reaction pre-completed (AID 488919;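 active = mean inhibition above about 50% when retested at one dose, limit read from the data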;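 also: plate controls were DMSO wells with completed reaction for no effect and substrate without enzyme for full effect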)
Conditions: Pre-incubated SENP8/Z-RLRGG-aminoluciferin, at 12.5 µM, stronger effect = higher value

| SMILES | inhibition |
| --- | --- |
| O=[N+]([O-])c1ccccc1N/N=C1\CCc2ccccc21 | -0.8% (inactive) |
| CCCCSc1nnc(-c2ccc(C)cc2)o1 | 23.2% (inactive) |
| COc1ccc2nc(Nc3nc4cc5c(cc4s3)OCCO5)sc2c1 | 24.3% (inactive) |
| Cc1ccc(O)c(CNc2nc3ccccc3n2C)c1 | -0.5% (inactive) |
| Cc1[nH]n(-c2ccc([N+](=O)[O-])cc2)c(=O)c1C=NCCN1CCN(C(=O)c2ccccc2F)CC1 | 49.3% (inactive) |
| N=c1c2c3c(sc2nc2n1CCCCC2)CCCC3 | 11.6% (inactive) |
| O=C(ON=C1CCN(S(=O)(=O)c2ccccc2)CC1)c1ccc(Cl)cc1 | -1.9% (inactive) |
| Oc1ccc(Br)cc1C=Nc1ccc2[nH]ncc2c1 | -3.9% (inactive) |
| O=c1c(-c2ccccc2)coc2cc(O)ccc12 | 74.8% (active) |
| O=C1/C(=C/c2cccs2)CCC1C1CCCC1 (stereo not drawn) | 36.6% (inactive) |
| O=c1oc2cc(O)ccc2cc1-c1ccc(F)cc1 | 95.4% (active) |
| O=C(COc1ccc2oc3c(c2c1)CCCC3)Nc1ccccn1 | 4.6% (inactive) |
| COc1cccc(C(=O)c2cc3ccc(O)cc3oc2=O)c1 | 98% (active) |
| C1=C(CCNc2ncnc3c2cnn3-c2ccccc2)CCCC1 | -4.4% (inactive) |
| O=C(Nc1ncc([N+](=O)[O-])s1)C1COc2ccccc2O1 (stereo not drawn) | 48.6% (inactive) |
| Cc1ccc(NC(=O)c2sccc2C)cc1[N+](=O)[O-] | 82.6% (active) |
| O=C(OC1CCOC1=O)c1ccc(-c2nc3ccccc3s2)s1 (stereo not drawn) | 83.8% (active) |
| COC(=O)c1sc(NC(=O)c2ccc(OC)cc2OC)nc1C | -5.6% (inactive) |
| COc1ccc(C(=O)Nc2ccc(F)cc2F)cc1 | 67.9% (active) |
| CSC1=N/C(=C\C=C\c2cccs2)C(=O)S1 | 52.2% (active) |

| SMILES | inhibition |
| --- | --- |
| O=C(OCC(=O)N1CCN(c2ccccc2)CC1)c1ccc([N+](=O)[O-])s1 | -3.3% (inactive) |
| COc1ccc(/C=N/Nc2ccccc2C(=O)O)cc1 | 97.6% (active) |
| O=C(Nc1ccc(F)cc1)c1cc2c(s1)CCCC2 | 84.2% (active) |
| COc1ccc(-n2ncc3c(SCC(=O)NNC(C)=O)ncnc32)cc1 | 5.9% (inactive) |
| Cc1ccnc(NC(=O)c2ccoc2C)c1 | 80.1% (active) |
| O=C(Nc1cccnc1Cl)c1cc(-c2ccccc2O)on1 | 1.6% (inactive) |
| COc1cc(C#Cc2ccc3cc(CCCO)oc(=O)c3c2)cc(OC)c1 | 15.2% (inactive) |
| C/C(=N\Nc1nc2ccccc2[nH]1)c1cccs1 | 61.7% (active) |
| CCc1ccc(NC(=O)C(=O)NNC(=O)c2cccs2)cc1 | 5.2% (inactive) |
| FC(F)(F)c1ccnc(Oc2ccc(C3=NCCS3)cc2)c1 | 17% (inactive) |
| Cc1cccc(-c2noc(-c3ccc(F)cc3)n2)c1 | 61.4% (active) |
| O=c1c2c(nc3cc(-c4cccc(Cl)c4)[nH]n13)CCCC2 | -4.6% (inactive) |
| COc1ccc(C(=O)Nc2ccc3c(c2)OCO3)cc1OC | 77.4% (active) |
| Cc1cc(C(=O)N/N=C/c2ccc(N3CCOCC3)cc2)c(C)o1 | 49.9% (inactive) |
| O=C(Nc1ccc(Cl)cc1)c1ccsn1 | 51.9% (active) |
| O=C1/C(=C/c2cccs2)CCc2ccccc21 | 97.6% (active) |
| O=C(Nc1ccccc1C(=O)Nc1ccncc1)c1ccc([N+](=O)[O-])cc1 | 10.6% (inactive) |
| Oc1cccc2ccc(/C=C/c3ccc(Br)s3)nc12 | 9.6% (inactive) |
| Nc1ccc(-c2nnc(-c3ccc(-c4ccccc4)cc3)o2)cc1 | -0.8% (inactive) |
